Experimental data taken from PubChem BioAssay (NCI).
About 79,000 compounds went through this panel and 15% of them were active in at least one assay; those are over-represented in the sample as a whole. Unmarked numbers belong to inactive results. No stated cut-off is given here; in the data, active means growth inhibition above about 70%; inactive means the rest.

Experiment: NCI Yeast Anticancer Drug Screen. Data for the rad50 strain (AID 155);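 further: 0% = growth of vehicle-only cultures of the same strain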
Details: S. cerevisiae rad50 strain growth inhibition; at 50.0 µM; stronger effect = higher value
Method in brief: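 Relative growth inhibition (compound vs vehicle) was measured in yeast with a defined repair-gene alteration.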

| SMILES | growth inhibition |
| --- | --- |
| COc1cc(CN2CCN(CCO)CC2)c(O)c(CN2CCN(CCO)CC2)c1 | -2% |
| Cc1ccncc1.[O]=[Ge].[O]=[Ge].[O]=[Ge].[O]=[Ge].[O]=[Ge].[O]=[Ge][OH].[O]=[Ge][OH] | -27.3% |
| N#CCOS(=O)(=O)O | -0.6% |
| CC1=NN(c2cc(S(=O)(=O)O)ccc2Cl)C(=O)C1N=Nc1ccccc1 (configuration not stated) | -23.3% |
| CN1NC(=O)CC1c1ccccc1 (configuration not stated) | 18.9% |
| C/C(CCc1cnc2ccccc2c1)=N/NC(N)=O | 69.2% |
| N#Cc1ccc(OCCCCCOc2ccc(C#N)cc2I)c(I)c1 | -4.5% |
| OC1(c2ccccc2)c2ccccc2Oc2cc(Cl)ccc21 (configuration not stated) | 9.4% |
| C=CCOC(=O)c1c(Cl)c(Cl)c(Cl)c(Cl)c1C(=O)O | 18.4% |
| CC1COC(C(=O)O)(c2ccccc2)O1 (configuration not stated) | -1.05% |
| CCOC(=O)c1ccc(=O)n2c1[nH]c1ccccc12 | 9.05% |
| CCO/C=N/c1oc(-c2ccccc2)nc1C#N | 4.6% |
| CCCCCCCCCCCCn1[nH]c(C)c(C(=S)SCCCCCCCC)c1=O | -7.2% |
| O=C(Nc1ccc(C(=O)O)cc1)Nc1nccs1 | 16.9% |
| COC(=O)C(C(=O)C(=O)NC1=C(Cl)C(=O)c2ccccc2C1=O)c1csc(-n2nc(-c3ccccc3)cc2-c2ccccc2)n1 (configuration not stated) | -0.4% |
| CCOC(=O)NC(CCl)NC(=O)OCC | -11.7% |
| COCn1cnc2c(ccn2C2OC(CO)C(O)C2O)c1=O (configuration not stated) | -25.4% |
